The values that follow come from PubChem BioAssay (NCATS).

Molecules are shown by their SMILES. Activity calls are given as the source filed them. Calls come from the whole dose curve; as a rule, active = well fitted inhibition curve with a large enough effect; inconclusive = small, poorly fitted or top-dose-only effect; inactive = flat fitted curve, though single readings scatter.

For the experiment, the target named is Luciferin 4-monooxygenase (Photinus pyralis) (UniProt P08659). The experiment is described as follows: Primary firefly luciferase (FLuc) qHTS assay for identification of artifact compounds. (AID 1845220).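 For activity change, negative = inhibition: plate controls were DMSO vehicle for no effect and no enzyme for full effect.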 Note: nearly all actives have a fitted effect of over 60% in size. The conditions noted are these: purified firefly luciferase, luminescence, 5 min; series mostly up to 54.1 µM; activity change, negative = inhibition: at the top concentration. In a few lines: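 Titrated compounds were incubated 15 min at RT, protected from light, with luciferin and ATP at 10 uM; reaction started with 10 nM FLuc, luminescence imaged at 5 min, and concentration-response fitted by Hill equation.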
In general terms: In qHTS, concentration-response curves come from the screen itself.
For the compound `O=C1NC(Cc2c[nH]c3ccccc23)C(=O)NC1Cc1cnc[nH]1` (configuration not stated), the compound was called inactive.
`COc1ccc(Cl)c(Nc2nc3ccccc3nc2NS(=O)(=O)c2cccc(NC(=O)C(C)(C)N)c2)c1`: the “activity change, negative = inhibition” value is -2.83% (inactive).
Still for that read-out and setting: in the case of `CC(=O)O[C@@H]1C[C@H](O)[C@@]23CO[C@H](O)[C@]1(C)C2C[C@@H](O)[C@]1(C)C3C(=O)[C@H](OC(C)=O)[C@@]2(C)[C@H](c3ccoc3)C[C@H]3O[C@]321` (some centres not stated) it was 4.41% [at 25.7 µM] (inactive); in that of `COc1ccc(-c2ccc(-c3cn(C(=O)N4CCCCC4c4ccccc4)nn3)cc2)cc1` (configuration not stated), 0.481% (inactive).
Regarding `CC1=C(C(=O)O)/C(=C/CO[C@@H]2O[C@H](COC(=O)/C=C/c3ccc(O)cc3)[C@@H](O)[C@H](O)[C@H]2O)C(O)C1` (some centres not stated), the “outcome” value was “inactive [at 25.7 µM]”.
For the compound `O=C(Nc1ccn[nH]1)c1c(F)cccc1F`, the “activity change, negative = inhibition” value was -3.93% (inactive).
Regarding `CCOc1cc(C)c(Cl)cc1S(=O)(=O)n1cnc2ccccc21`, the “activity change, negative = inhibition” value is 0.305% [at 25.7 µM] (inactive).
As for `C[C@@H]1C(=O)O[C@H]2C[C@]34[C@H]5C[C@@H](C(C)(C)C)[C@]36[C@@H](OC(=O)[C@H]6O)O[C@]4(C(=O)O5)[C@]21O`, the “activity change, negative = inhibition” value is -1.68% [at 25.7 µM] (inactive).
Same read-out and setting: in the case of `COc1ccc([C@H]2CNC(=O)C2)cc1OC1CCCC1` it was -5.28% (inactive); in that of `CC(C)[C@@H]1C(=O)N(S(C)(=O)=O)[C@@H]2CCN(C(=O)/C=C/CN3CCCCC3)[C@H]21`, 0.668% (inactive).
Consider `CC1(C)CC[C@]2(C(=O)O[C@@H]3O[C@H](CO)[C@@H](O)[C@H](O)[C@H]3O)CC[C@]3(C)C(=CCC4[C@@]5(C)C[C@@H](O)[C@H](O)[C@](C)(C=O)C5CC[C@]43C)[C@@H]2[C@@H]1O` (some centres not stated), for which the “outcome” value was “inactive [at 25.7 µM]”.
On to `O=C(Nc1c(-c2cccs2)nc2ccccn12)c1ccc(Cl)cc1`, for which the “activity change, negative = inhibition” value is 1.13% (inactive).
